Screening data (PubChem)
GLP1R inv ag: inverse agonists of human GLP-1 receptor; P43220; Potency, µM (doses to about 38.3 µM), for the others: at the top dose activity change, negative = inhibition, most hits filed as inhibitors; AID 624417; HEK293 GLP-1R CRE-luciferase, luminescence, 24 h; GLP-1R form is constitutively active; 1.6% of 410,000 active; note: potency is the fitted concentration of half-maximal effect; % is set by controls: 0 for no effect and ±100 for the full control effect; nearly all actives have a fitted effect of over 55% in size
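Inverse agonists were sought by their lowering of basal cAMP reporter luciferase output in HEK293 cells stably carrying constitutively active human GLP-1R, after 24 h compound treatment.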
GLP1R cytotox: cytotoxicity in counter-screen for GLP-1R inverse agonists | Potency, µM (doses to about 38.3 µM), for the others: at the highest dose activity change, negative = inhibition, usual class: inhibitors | 0.13% of 410,000 active | HEK293 cAMP-luciferase reporter cells, luminescence, 24 h;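 note: loss of luciferase light is scored as toxicity; potency is the fitted concentration of half-maximal effect; % is set by controls: 0 for no effect and ±100 for the full control effect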
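Luminescence readout: signal drop marks cytotoxicity. Plated cells grew 12 h at 37 °C, 5% CO2, received 23 nL compound for 24 h, then got luciferase reagent, read after 12 min at RT.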
GLP-1R agonist: agonists of human GLP-1 receptor | 0.007% of 380,000 active | Potency, µM (series often up to 45.6 µM), inactives show top-dose activation, most hits filed as activators | P43220 | HEK293 GLP-1R CRE-luciferase, luminescence, 4-6 h; cells express a hypersensitive GLP-1R form | AID 624172; note: potency is the fitted concentration of half-maximal effect; % of control where 0% means no effect
LDHA block: LDHA (human) enzyme inhibition. P00338. 0.15% of 480,000 active. activity change, % (values are at about 110 or 230 µM). purified LDHA, NADH/diaphorase-resazurin fluorescence; hits give low values; in the data active = activity change below about -30%; inconclusive = mostly about -25% to -30%;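 note: plate controls were DMSO wells for no effect and wells without enzyme for full effect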
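Resorufin fluorescence (ex540/em590), read at 0 and 20 min after diaphorase/resazurin addition, reports the NADH left after a 5 min room-temperature reaction of 2 nM human LDH5 with 0.06 mM NADH and 0.2 mM pyruvate.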
mIDH1 inhibitor: blocks human mutant IDH1 R132H enzyme. IDH1-R132H enzyme, NADPH consumption, diaphorase/resazurin fluorescence. Potency, µM (doses to about 76.6 µM), inactives show top-dose activity change, negative = inhibition, most hits filed as inhibitors. 0.093% of 390,000 active; note: potency is the fitted concentration of half-maximal effect; % is set by controls: 0 for no effect and ±100 for the full control effect; nearly all actives have a fitted effect of over 65% in size
Target sequence (O75874 whole entry R132H, stated change not applied): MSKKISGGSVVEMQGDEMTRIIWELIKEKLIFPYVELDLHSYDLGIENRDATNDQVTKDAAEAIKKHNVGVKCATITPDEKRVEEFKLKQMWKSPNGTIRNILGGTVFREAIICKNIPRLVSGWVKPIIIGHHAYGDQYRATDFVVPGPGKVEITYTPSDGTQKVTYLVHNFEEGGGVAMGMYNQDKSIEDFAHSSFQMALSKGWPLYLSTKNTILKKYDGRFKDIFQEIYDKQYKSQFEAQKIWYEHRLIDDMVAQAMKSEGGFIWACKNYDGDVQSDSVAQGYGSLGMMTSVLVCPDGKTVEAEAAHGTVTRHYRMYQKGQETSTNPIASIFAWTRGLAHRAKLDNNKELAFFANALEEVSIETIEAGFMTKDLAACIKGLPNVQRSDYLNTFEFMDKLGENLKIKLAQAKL
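IDH1-R132H (0.5 ug/mL dispensed) in pH 7.5 Tris buffer was preincubated 30 min with compound, then given a substrate mix of 0.016 mM NADPH and 2 mM alpha-KG for 80 min at room temperature; remaining NADPH was read by diaphorase/resazurin fluorescence.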
PTHR1 agonist: activates the human parathyroid hormone receptor PTHR1. Q03431. HEK293 GP2 PTHR1 cells, GloSensor cAMP luminescence, 1 h. Potency, µM (highest dose often 115 µM), for inactives: top-dose activation, hits mostly activators. 0.075% of 410,000 active. AID 743266; note: potency is the fitted concentration of half-maximal effect; nearly all actives have a fitted effect of over 55% in size
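HEK-293-derived GP2 cells expressing PTHR1 and a GloSensor cAMP reporter, 3,000/well, plated overnight, given luciferin plus IBMX (each 0.5 mM as added) for 1 h at 37 °C, then compound for 1 h at 37 °C. Luminescence was read after 15 min at room temperature.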
Starred values were filed as active, the others as inactive; i = inactive; u = inconclusive; x = not tested or not shown; [ ] = another dose, or the depositor's remark. This is a sample that favours compounds with a hit; in the whole collection about 1.7% have one here. Unless noted, calls come from the whole dose curve; as a rule, active = well fitted curve in the direction sought with a large enough effect; inconclusive = small, poorly fitted or top-dose-only effect, or another doubt; inactive = no such curve, though single readings can be large; an effect the other way counts as inactive or inconclusive.

SMILES	GLP1R inv ag	GLP1R cytotox	GLP-1R agonist	LDHA block	mIDH1 inhibitor	PTHR1 agonist
COc1ccc(S(=O)(=O)n2nc(-n3c(C)ccc3C)c3c(F)cccc32)cc1OC	10µM*	28%	0%	5	5%	-47%
Cc1ccc(Cn2c(N3CCC(C(=O)N4CCC(C(N)=O)CC4)CC3)nc3ccccc32)cc1	x	x	x	-6	x	x
FC(F)(F)c1ccc(Cl)c(N/N=C/c2cccc(Cl)c2Cl)c1	x	x	x	0	x	x
COc1ccc(N(Cc2cccs2)C(=O)COc2cc(C)c(Cl)c(C)c2)cc1	8.9µM*	-22%	x	4	5%	-69%
COc1ccccc1CNCC(O)(c1ccc(Cl)cc1)c1ccc(Cl)cc1	u	0%	-16%	1	2%	i
Cc1cccc(-c2cc(C(=O)Nc3nccs3)c3ccccc3n2)c1	x	x	x	5	x	x
CCN(Cc1nc2cc(Cl)ccc2c(=O)[nH]1)C(=O)c1cc(Cl)c(OCC(N)=O)c(OC)c1	x	x	x	16	x	x
Cc1onc(-c2ccc(Cl)cc2Cl)c1-c1csc(COc2ccccc2)n1	2.8µM*	13%	5%	4	0%	i
COc1ccc2c(C)cc(SCC(=O)NC3CCCC3)nc2c1	11µM*	-1%	14%	-3	2%	-11%
O=C(COc1ncnc2ccc(Br)cc12)Nc1cc(F)ccc1F	x	x	x	9	x	x
O=C(Nc1ccnn1C1CCN(CCCC2CCCC2)CC1)c1ccccc1Cl	10µM*	-22%	5%	0	5%	-12%
Cc1ccc(NC(=O)N2CCCN(Cc3ccc(F)cc3)C2)cc1C	4µM*	u	-12%	-9	-4%	i
Cc1ccc(-c2ccc(/C=C3\SC(N4CCOCC4)=NC3=O)o2)cc1	4.5µM*	71%	5%	4	u	-6%
COc1cccc(C(=O)Nc2nnc(-c3ccc(F)cc3)o2)c1	u	2%	-3%	5	-1%	-3%
Cc1ccc(C(CNC(=O)c2cc(=O)c3ccc(C)c(C)c3o2)N2CCCC2)o1 (stereo unspecified)	x	x	x	-20	x	x
COc1cc(CN2CCC(CO)(Cc3cccc(C(F)(F)F)c3)CC2)ccc1F	3.2µM*	u	-1%	2	5%	i
CN(CC(=O)Nc1cccc(F)c1)C(=O)c1ccc(C(=O)c2ccccc2)cc1	u	-12%	5%	-3	-1%	-13%
NCC/C=C1/c2ccccc2CSc2ccccc21	3.2µM*	u	-2%	-6	9%	i
C/C(=N\NC(=O)C(C)n1nc(C)c([N+](=O)[O-])c1C)c1ccccc1O (stereo unspecified)	u	3.2µM*	1%	-5	3%	-18%
Cc1oc2cc(OCCN3CCN(CCO)CC3)ccc2c(=O)c1-c1ccccc1	x	x	x	-7	x	x
O=C(Nc1ccccn1)C(=O)Nc1ccccn1	-24%	-16%	0%	-1	-2%	-76%
CCN(CC)C(=O)C(c1ccccc1)N1CCN(S(=O)(=O)c2cccs2)CC1 (stereo unspecified)	x	x	x	5	x	x
O=C(NC(=S)Nc1ccc(N2CCCCC2)c(Cl)c1)c1cccs1	0%	2.8µM*	-4%	-1	2%	-26%
O=C1C=CCC(/C=C/c2ccccc2)O1 (stereo unspecified)	2.5µM*	-15%	5%	-2	-1%[38.3 µM]	i
CCOC(=O)NNC(=O)c1[nH]c2ccc(Br)cc2c1-c1ccccc1	10µM*	u	-1%	-11	-12%	-20%
SMILES	GLP1R inv ag	GLP1R cytotox	GLP-1R agonist	LDHA block	mIDH1 inhibitor	PTHR1 agonist
O=[N+]([O-])c1cc(S(=O)(=O)C(F)(F)F)ccc1N1CCN(c2ccccc2)CC1	5µM*	-25%	u	-1	9%	-20%
Cc1ccc2nc(C)cc(C(=O)OC(C)C(=O)NCC(C)C)c2c1 (stereo unspecified)	x	x	x	-30*	x	x
COC(=O)c1sccc1NC(=O)CSc1ccccc1NS(=O)(=O)c1ccc(Cl)cc1	10µM*	-16%	0%	-1	3%	-14%[57.5 µM]
COc1ccc(CC2(CO)CCN(Cc3cc4ccccc4o3)CC2)cc1	10µM*	-3%	25%	-1	-2%	-26%
Cc1cccc(CN2CCN(C(=O)c3cccc4ccccc34)CC2)c1	u	-12%	10%	-10	3%	-13%
O=C(NCc1ccc(Cl)cc1)c1ccc(CSCc2cccc(Cl)c2)o1	u	9%	x	-8	9%	i
O=C(c1ccc2c3c(cccc13)CC2)C1CCCN(Cc2cccnc2)C1 (stereo unspecified)	u	7%	21%	-9	15%	-8%
COCC(=O)Oc1cc(-c2ccc(C)cc2C)c(OC(=O)COC)c(-c2ccc(C)cc2C)c1	2.5µM*	-17%	1%	1	12%	-57%
COc1ccccc1NC(C)=[N+](C)CCNS(=O)(=O)c1ccc(Cl)cc1	-19%	-2%	1%	-74*	-3%	i
COC(=O)c1ccc(OCC(O)CNC2CCCC2)cc1 (stereo unspecified)	u	-15%	11%	-2	-8%	-1%
CC(=O)n1cc(N(C(=O)CCl)c2ccccc2)c2ccccc21	3.5µM*	u	1%	0	2%	-36%
CCOC(=O)c1nn(-c2ccccc2)c(-c2ccccc2)c1C(=O)c1ccccc1	2.8µM*	-20%	-1%	0	4%	-8%[57.5 µM]
C=CCC[C@H](Cc1ccc(F)cc1)C(=O)O[C@H](CNC(=O)[C@@H](CC=C)CC(=O)N(CCO)Cc1ccccc1)c1ccccc1	u	u	-2%	5	1%[38.3 µM]	-53%
CCCCCCn1c(=O)n2n(c1=O)C[C@]1(OC(=O)NCC3CCCCC3)CN(S(=O)(=O)c3ccc(C)cc3)C[C@]1(O)C2	10µM*	-20%	-3%	-8	9%	-53%
O=C(Cc1coc2cc3c(cc12)CCC3)NCC1(N2CCCCC2)CCCCC1	10µM*	u	9%	-7	-2%	i
CCCCNc1c(-c2ccc(OC)c(SC3CCCCC3)c2)nc2ccc(C)cn12	7%	4%	-5%	3	2%	-11%
